# Measured values taken from the supplement of paper PMC8728848.
# The full list was thinned out, with the strongest signals kept by preference.
# Key:
# Assay in all cases: glycan array binding signal (z-score within array); higher = stronger binding
# Conditions in all cases: glycan notation: IUPAC condensed, linker removed
# [1] = target: GalNAc(a1-3)GalNAc(b1-3)Gal(a1-4)Gal(b1-4)GlcNAc
# Summary of the method: (§1)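 Glycan array data were curated from 3228 arrays in the Consortium for Functional Glycomics database and kept only where the protein sequence was available. Glycan names were converted to IUPAC-condensed notation, and columns mapping to the same glycan were averaged. The binding signal is a within-array Z-score, averaged across arrays of the same protein sequence at different concentrations or buffers and across linkers. Negative Z-scores can be read as non-binding.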
# GalNAc(b1-3)GlcNAc = target: GalNAc(b1-3)GlcNAc
# Summary of the method: as §1
# GalNAc6S(b1-4)GlcNAc = target: GalNAc6S(b1-4)GlcNAc
# Summary of the method: as §1
# GlcA(b1-3)GlcNAc = target: GlcA(b1-3)GlcNAc
# Summary of the method: as §1
# [2] = target: GlcNAc(b1-2)Man(a1-3)[GlcNAc(b1-2)Man(a1-6)]Man(b1-4)GlcNAc(b1-4)GlcNAc
# Summary of the method: as §1
# [3] = target: GlcNAc(b1-3)Gal(b1-4)GlcNAc(b1-3)Gal(b1-4)GlcNAc
# Summary of the method: as §1
# [4] = target: GlcNAc(b1-3)Gal(b1-4)GlcNAc(b1-3)Gal(b1-4)GlcNAc(b1-3)Gal(b1-4)GlcNAc(b1-3)Gal(b1-4)GlcNAc(b1-2)Man(a1-3)[GlcNAc(b1-3)Gal(b1-4)GlcNAc(b1-3)Gal(b1-4)GlcNAc(b1-3)Gal(b1-4)GlcNAc(b1-3)Gal(b1-4)GlcNAc(b1-2)Man(a1-6)]Man(b1-4)GlcNAc(b1-4)GlcNAc
# Summary of the method: as §1
# Kdn(a2-6)Gal(b1-4)GlcNAc = target: Kdn(a2-6)Gal(b1-4)GlcNAc
# Summary of the method: as §1
# Man(a1-2)Man(a1-3)Man = target: Man(a1-2)Man(a1-3)Man
# Summary of the method: as §1
# [5] = target: Man(a1-3)[Man(a1-6)]Man(a1-6)[Man(a1-2)Man(a1-3)]Man(b1-4)GlcNAc(b1-4)GlcNAc
# Summary of the method: as §1
# [6] = target: Neu5Ac(a2-3)Gal(b1-3)GalNAc(b1-3)Gal(a1-4)Gal(b1-4)Glc
# Summary of the method: as §1
# [7] = target: Neu5Ac(a2-3)Gal(b1-3)GlcNAc(b1-4)Gal(b1-4)Glc
# Summary of the method: as §1
# [8] = target: Neu5Ac(a2-3)Gal(b1-4)GlcNAc(b1-2)Man(a1-3)[Neu5Ac(a2-6)Gal(b1-4)GlcNAc(b1-2)Man(a1-6)]Man(b1-4)GlcNAc(b1-4)GlcNAc
# Summary of the method: as §1
# [9] = target: Neu5Ac(a2-3)Gal(b1-4)GlcNAc(b1-3)Gal(b1-3)GlcNAc
# Summary of the method: as §1
# [10] = target: Neu5Ac(a2-3)Gal(b1-4)GlcNAc(b1-3)Gal(b1-4)GlcNAc(b1-3)Gal(b1-4)GlcNAc
# Summary of the method: as §1
# [11] = target: Neu5Ac(a2-3)Gal(b1-4)[Fuc(a1-3)]GlcNAc(b1-3)Gal(b1-4)[Fuc(a1-3)]GlcNAc(b1-3)Gal(b1-4)[Fuc(a1-3)]GlcNAc
# Summary of the method: as §1
# [12] = target: Neu5Ac(a2-3)Gal6S(b1-4)GlcNAc
# Summary of the method: as §1
# [13] = target: Neu5Ac(a2-3)Gal6S(b1-4)[Fuc(a1-3)]GlcNAc
# Summary of the method: as §1
# [14] = target: Neu5Ac(a2-3)GalNAc(b1-4)GlcNAc
# Summary of the method: as §1
# [15] = target: Neu5Ac(a2-6)Gal(b1-4)GlcNAc(b1-2)Man(a1-3)[Neu5Ac(a2-3)Gal(b1-4)GlcNAc(b1-2)Man(a1-6)]Man(b1-4)GlcNAc(b1-4)GlcNAc
# Summary of the method: as §1
# [16] = target: Neu5Ac(a2-6)Gal(b1-4)GlcNAc(b1-2)Man(a1-3)[Neu5Ac(a2-6)Gal(b1-4)GlcNAc(b1-2)Man(a1-6)]Man(b1-4)GlcNAc(b1-4)GlcNAc
# Summary of the method: as §1
# [17] = target: Neu5Ac(a2-6)Gal(b1-4)GlcNAc(b1-3)Gal(b1-4)GlcNAc(b1-6)[Gal(b1-3)]GalNAc
# Summary of the method: as §1
# [18] = target: Neu5Ac(a2-6)Gal(b1-4)GlcNAc(b1-3)Gal(b1-4)[Fuc(a1-3)]GlcNAc(b1-3)Gal(b1-4)[Fuc(a1-3)]GlcNAc
# Summary of the method: as §1
# [19] = target: Neu5Ac(a2-6)Gal(b1-4)GlcNAc6S
# Summary of the method: as §1
# [20] = target: Neu5Ac(a2-8)Neu5Ac(a2-3)Gal(b1-3)GalNAc(b1-4)[Neu5Ac(a2-8)Neu5Ac(a2-3)]Gal(b1-4)Glc
# Summary of the method: as §1
# [21] = target: Neu5Ac(a2-8)Neu5Ac(a2-3)[GalNAc(b1-4)]Gal(b1-4)Glc
# Summary of the method: as §1
# [22] = target: Neu5Ac(a2-8)Neu5Ac(a2-8)Neu5Ac
# Summary of the method: as §1
# Neu5Ac(b2-6)GalNAc = target: Neu5Ac(b2-6)GalNAc
# Summary of the method: as §1
# Neu5Gc(a2-3)Gal(b1-4)Glc = target: Neu5Gc(a2-3)Gal(b1-4)Glc
# Summary of the method: as §1
# [23] = target: Neu5Gc(b2-6)Gal(b1-4)GlcNAc
# Summary of the method: as §1
binder,measurement,setting,value
TAL6-6LysM (Trichoderma atroviride) (protein) AASKLGVPQPAQRDQVNCQLYAVQPNDNCIDISSKNNITYAQLLSWNPSLSSTCSNLASLNSSSICVSNPKGTFSISSNTVGATDIATTTAPVPSPTLDQTTSRCAKYYQVSDGDDCSHLTAQFAITLKDFIFLNSEVWQNCTNLELGYYYCVEPVGYISTYPGYLPTATTKPFNQTSATSLPYDGDPWARFSSNSSVIPIANGTRVDCYSYVYVKNLTENLFADCWNMASMYEITREELVLWNPSLGNDGSSGSNLSGAEASQVASSIAIPTTAPSSITTNLYTYPCTVAANISYCVALVSSTGALPTNTAPPGPHASGEISNCTAWFAPEAYDTCKSILDIFEMSFANFYKMNPSVGPDCSGLAVGTNYCVSTYPNGEDPNDDWDGDDSIPSISPTGIITPTPTQSGMVSNCNKFYDVHSNDGCSAIASSQHVDLSSLYKWNPAIKTDCSGLQASVYVCIGILTTSMSTTSKLPTTTSKPSTTSKPPTGITTPTPTQSGMVKNCNKFYDVHSGDGCSAIASSQKVNLSSFYLWNPAVKTDCSGLQASVFVCIGTLTTSMSTTTSKLPTTTSKPSTTSKPPTGIITPTPTQNGMVKNCNKFYDVHSGDGCSAIASSQKVNLSSFYLWNPAVKTDCSGLQASVFVCVGTATTTTAAGITTPTPTQSGMVSGCNKFYDVHAGDGCSAIASSQKIALSSLYKWNPAVKTDCSGLQASVYICIGVGNAAAARVTGAAASFLEQKLISEEDLNSAVDHHHHHH,glycan array binding signal (z-score),[1],-0.794
same,glycan array binding signal (z-score),GalNAc(b1-3)GlcNAc,-0.241
same,glycan array binding signal (z-score),GalNAc6S(b1-4)GlcNAc,0.157
same,glycan array binding signal (z-score),GlcA(b1-3)GlcNAc,1.11
same,glycan array binding signal (z-score),[2],0.42
same,glycan array binding signal (z-score),[3],0.291
same,glycan array binding signal (z-score),[4],-0.734
same,glycan array binding signal (z-score),Kdn(a2-6)Gal(b1-4)GlcNAc,2.71
same,glycan array binding signal (z-score),Man(a1-2)Man(a1-3)Man,-0.128
same,glycan array binding signal (z-score),[5],2.52
same,glycan array binding signal (z-score),[6],-0.741
same,glycan array binding signal (z-score),[7],0.273
same,glycan array binding signal (z-score),[8],-0.683
same,glycan array binding signal (z-score),[9],-0.147
same,glycan array binding signal (z-score),[10],1.76
same,glycan array binding signal (z-score),[11],0.058
same,glycan array binding signal (z-score),[12],0.428
same,glycan array binding signal (z-score),[13],-1.04
same,glycan array binding signal (z-score),[14],-0.545
same,glycan array binding signal (z-score),[15],-0.013
same,glycan array binding signal (z-score),[16],0.076
same,glycan array binding signal (z-score),[17],-0.387
same,glycan array binding signal (z-score),[18],2.13
same,glycan array binding signal (z-score),[19],0.283
same,glycan array binding signal (z-score),[20],0.052
same,glycan array binding signal (z-score),[21],2.17
same,glycan array binding signal (z-score),[22],-0.139
same,glycan array binding signal (z-score),Neu5Ac(b2-6)GalNAc,-0.369
same,glycan array binding signal (z-score),Neu5Gc(a2-3)Gal(b1-4)Glc,-1.25
same,glycan array binding signal (z-score),[23],0.217
